EPAC1 ag: qHTS for Agonist of cAMP-regulated guanine nucleotide exchange factor 3 (EPAC1): primary screen | Potency, µM (doses to about 154 µM), for inactives: at the top dose activation, most hits filed as activators | hit rate 0.073% among 360,000 | AID 720707, 2013 | EPAC1 agonist qHTS, biochemical assay; response scale: 100% = response to 6.5 mM cAMP | Rap guanine nucleotide exchange factor 3 (Homo sapiens), O95398; further: potency means the concentration at half of the fitted maximal effect; nearly all actives have a fitted effect of over 60% in size
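Fluorescent GDP-exchange assay: 100 nM EPAC1 with 250 nM Rap1B preloaded with BODIPY-GDP and 50 uM GDP; compounds tested as concentration series, 5 min at room temperature, then read every 5 min for 30 min (ex 480/em 540 nm); normalized to 6.5 mM cAMP.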
KCNH2 3.1 block: qHTS for Inhibitors of KCHN2 3.1: Mutant qHTS; AID 720553, 2013; U2OS KCNH2 3.1, thallium flux FluxOr; stronger effect = lower value; Potassium voltage-gated channel subfamily H member 2, brain isoform KCNH2 3.1 (human); activity change, % (tested at about 1.8 µM); hit rate 0.95% among 340,000;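 active means maximum activity change below -70%; inconclusive means maximum activity change from -70% to -50%; inactive means maximum activity change above -50%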;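 further: thallium influx rate constant from kinetic fluorescence after stimulation buffer; on the % scale 0 is the no-effect control and ±100 the full control effect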
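Normalized rate constant (relative to positive and negative DMSO controls) derived from a 2 min kinetic fluorescence read after stimulation; U2OS cells expressing the 3.1 isoform via virus at 1.77 x 10^8 /mL.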
EPAC2 ag: qHTS for Agonist of cAMP-regulated guanine nucleotide exchange factor 4 (EPAC2): primary screen. Rap guanine nucleotide exchange factor 4 (Homo sapiens), Q8WZA2. EPAC2 activation, biochemical qHTS; response scale: 100% = 6.5 mM cAMP response. Potency, µM (series often up to 154 µM), for the others: at the highest dose activation, actives largely listed as activators. hit rate 0.079% among 360,000; further: potency means the concentration at half of the fitted maximal effect; nearly all actives have a fitted effect of over 50% in size
Target sequence (Q8WZA2 whole entry, looked up): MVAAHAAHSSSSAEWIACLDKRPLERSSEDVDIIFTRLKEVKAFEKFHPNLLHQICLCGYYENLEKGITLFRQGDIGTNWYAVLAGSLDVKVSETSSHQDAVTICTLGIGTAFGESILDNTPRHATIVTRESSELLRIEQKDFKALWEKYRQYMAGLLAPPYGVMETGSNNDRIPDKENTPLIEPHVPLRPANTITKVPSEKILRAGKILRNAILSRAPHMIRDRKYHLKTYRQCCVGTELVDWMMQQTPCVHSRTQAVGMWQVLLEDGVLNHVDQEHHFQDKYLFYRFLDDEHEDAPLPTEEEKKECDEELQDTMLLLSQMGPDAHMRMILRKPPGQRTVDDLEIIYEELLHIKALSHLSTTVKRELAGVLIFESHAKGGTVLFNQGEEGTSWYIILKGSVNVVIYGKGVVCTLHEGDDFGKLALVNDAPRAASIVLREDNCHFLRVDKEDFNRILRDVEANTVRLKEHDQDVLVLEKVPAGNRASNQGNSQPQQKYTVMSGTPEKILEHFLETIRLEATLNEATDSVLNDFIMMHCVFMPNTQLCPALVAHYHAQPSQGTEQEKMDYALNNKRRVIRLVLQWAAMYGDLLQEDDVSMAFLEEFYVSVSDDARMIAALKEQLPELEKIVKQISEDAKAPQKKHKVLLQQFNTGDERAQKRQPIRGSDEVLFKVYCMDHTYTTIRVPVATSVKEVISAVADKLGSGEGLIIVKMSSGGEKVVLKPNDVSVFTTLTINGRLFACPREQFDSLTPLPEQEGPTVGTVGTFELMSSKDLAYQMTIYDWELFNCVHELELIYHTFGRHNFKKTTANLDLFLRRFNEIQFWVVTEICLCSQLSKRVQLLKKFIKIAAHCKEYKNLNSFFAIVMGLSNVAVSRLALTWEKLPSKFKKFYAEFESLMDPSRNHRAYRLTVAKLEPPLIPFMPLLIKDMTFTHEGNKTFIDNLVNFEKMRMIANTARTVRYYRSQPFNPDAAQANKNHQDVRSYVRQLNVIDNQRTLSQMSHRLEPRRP
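EPAC2 (100 nM) mixed with Rap1B loaded with BODIPY-GDP (250 nM) plus 50 uM unlabeled GDP; compounds pinned in, 5 min RT, then read every 5 min for 30 min (ex 480, em 540 nm). Normalized to cAMP control.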
EPAC1 antag: qHTS for Antagonist of cAMP-regulated guanine nucleotide exchange factor 3 (EPAC1): primary screen | Rap guanine nucleotide exchange factor 3 (Homo sapiens), O95398 | EPAC1 GEF assay, Rap1b-BODIPY-GDP exchange fluorescence | Potency, µM (doses to about 115 µM), without a hit: at the highest dose activity change, negative = inhibition, actives largely listed as inhibitors | hit rate 0.14% among 360,000;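 further: potency means the concentration at half of the fitted maximal effect; plate controls were vehicle for no effect and positive control for full effect; nearly all actives have a fitted effect of over 50% in size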
KCNH2 WT inh: qHTS for Inhibitors of KCHN2 3.1: Wildtype qHTS; Voltage-gated inwardly rectifying potassium channel KCNH2 (Homo sapiens), Q12809; U2OS, BacMam KCNH2, thallium flux FluxOr; stronger effect = lower value; activity change, % at 1.84 µM; hit rate 0.37% among 340,000; AID 720551, 2013;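 active means maximum activity change below -70%; inconclusive means maximum activity change between -70% and -50%; inactive means maximum activity change above -50%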; further: on the % scale 0 is the no-effect control and ±100 the full control effect
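U2OS cells were transduced with wild-type KCNH2 virus (2.03 x 10^8 / mL) for 4 h at room temperature, then cultured overnight at 37 C. Thallium flux was read with FluxOr dye. Rate constants were normalized to DMSO controls.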
EPAC2 antag: qHTS for Antagonist of cAMP-regulated guanine nucleotide exchange factor 2 (EPAC2): primary screen. Potency, µM (doses to about 114 µM), inactives show at the highest dose activity, negative = inhibition, usual class: inhibitors. hit rate 0.18% among 360,000. EPAC2 GEF exchange of Rap1B-BODIPY-GDP, fluorescence. Rap guanine nucleotide exchange factor 4 (Homo sapiens), Q8WZA2. AID 720708, 2013; further: potency means the concentration at half of the fitted maximal effect; on the % scale 0 is the no-effect control and ±100 the full control effect; nearly all actives have a fitted effect of over 45% in size
* = called active by the depositor; ? = inconclusive; · = no result given. Rows were chosen to be rich in hits. Some 1.4% of all compounds tested hit in one or more screens of this group. Unless noted, the call rests on the fitted dose curve; in most records, active means well fitted curve in the direction sought with a large enough effect; inconclusive means small, poorly fitted or top-dose-only effect, or another doubt; inactive means no such curve, though single readings can be large; an effect the other way counts as inactive or inconclusive.

SMILES	EPAC1 ag	KCNH2 3.1 block	EPAC2 ag	EPAC1 antag	KCNH2 WT inh	EPAC2 antag
COCCCNC(=O)C(C#N)c1nc2ccccc2nc1N1CCN(Cc2ccccc2)CC1 (stereo not given)	0.6%	-10.0	-47.9%	6.7%	23.3	79.4µM*
Cc1c(C(=O)NCc2ccc(C(C)C)cc2)sc(=O)n1Cc1ccc(S(=O)(=O)N(C)C)cc1	1.9%	·	2.2%	1.7%	·	12.6%
CCOC(=O)C1CCCN(C(=O)Nc2ccccc2)C1 (stereo not given)	8.0%	-73.0*	10.5%	9.8%	5.1	-3.3%
CC(CCc1ccccc1)NC(=O)COC(=O)C(CCC(N)=O)NC(=O)c1ccc(F)cc1 (stereo not given)	0.3%	0.5	0.5%	-14.8%	10.2	-12.0%
COc1c([N+](=O)[O-])cc(C(=O)NNC(=O)c2ccc(C)cc2)cc1[N+](=O)[O-]	4.9%	17.1	1.7%	-18.3%	-1.8	-11.3%
Cn1nc(C(=O)NCCOc2ccccc2)c2ccccc2c1=O	9.7%	-119.2*	-5.7%	-9.8%	4.9	-3.4%
Cc1cc(Cn2nc(C(=O)NCc3cccc(C(F)(F)F)c3)cc2-c2ccccc2)on1	-17.3%	-82.9*	1.8%	-19.0%	-29.2	-5.3%
O=C(Nc1ccc(N2CCOCC2)c(S(=O)(=O)Nc2cc(Cl)ccc2Cl)c1)c1cccnc1	-4.8%	-5.4	3.3%	-1.7%	4.4	-22.7%
Cc1ccc(NC(=S)NNc2ccc(C(=O)O)cc2[N+](=O)[O-])cc1C	7.1%	-5.2	12.4%	6.8%	-2.3	0.0%
Cc1sc2ncnc(N3CCN(CCOc4ccc(Cl)cc4)CC3)c2c1C	11.9%	-79.0*	5.0%	-16.8%	-21.1	-15.7%
O=C(CCN1C(=O)/C(=C/c2cccs2)SC1=S)Nc1ccc(O)cc1	2.5%	-9.2	4.7%	9.9%	-18.2	6.3%
COc1ccc(CN2CCCC(C(=O)N(C)Cc3ccccc3)C2)cc1OC (stereo not given)	7.4%	-75.1*	11.8%	-11.4%	-9.0	-2.7%
O=C(NN=C1CCCC1)c1cc(-c2ccccc2)n[nH]1	-6.2%	4.6	9.3%	-19.9%	-0.6	-0.2%
O=[N+]([O-])c1cccnc1Oc1ccc(C2SCCS2)cc1	7.4%	16.3	16.3%	6.5%	-153.4*	2.1%
CC1CN(CCOc2ccc([N+](=O)[O-])cc2)CC(C)O1 (stereo not given)	1.0%	-5.6	10.2%	-8.3%	40.5	1.8%
COc1ccc(N2CCN(C(=O)c3cccnc3)CC2)c([N+](=O)[O-])c1	6.3%	11.7	-0.3%	-0.6%	8.9	-0.6%
COc1ccc(NC(=S)Nc2ccc3snnc3c2)cc1	0.5%	-83.0*	11.6%	6.0%	3.9	-0.9%
COCCOC(=O)C(C#N)c1nc2ccccc2nc1N1CCN(Cc2ccccc2)CC1 (stereo not given)	5.1%	-87.6*	9.9%	-13.3%	-11.0	?
CCc1nc2c(OCC(=O)N3CCOCC3)cccn2c1N(C=O)Cc1ccccc1	-16.7%	·	8.8%	11.1%	·	6.5%
O=C(O)c1[nH]c2ccccc2c1C(c1cc(Br)ccc1O)c1c(C(=O)O)[nH]c2ccccc12	-2.4%	5.0	-7.0%	44.7µM*	12.3	-19.8%
CSc1ccccc1NC(=O)CN(C)C(=O)c1ccc(NC(=O)c2cccs2)cc1	0.8%	-8.6	4.7%	?	1.0	2.4%
N#Cc1ccccc1S(=O)(=O)N1CCN(C(=O)C2CC(=O)N(c3ccc4c(c3)OCCO4)C2)CC1 (stereo not given)	13.1%	-74.6*	5.7%	5.1%	-9.5	-1.7%

Source: PubChem BioAssay
